Laboratory results as given in PubChem BioAssay (EPA / NIEHS).
Records with an inconclusive call do not appear. Active and inactive are the calls of the source. The calls were made as follows: active = hit-call score of the fitted dose curve at least 0.9, where 1 is the maximum; inconclusive = response in the unintended direction; inactive = score below 0.9.

Tests used:
[1] = target: Estrogen receptor (Homo sapiens) (UniProt P03372); experiment: OT_ER_ERaERa_1440: Odyssey Thera (OT) 24-hour HEK293T Protein-Complementation Assay for Estrogen Receptor-alpha/-alpha Homodimer (AID 2283349);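 also: hits raise fluorescence above DMSO for agonists and antagonists alike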
Estrogen receptor (Homo sapiens), sequence (P03372 whole entry, looked up, the tested form may be a part): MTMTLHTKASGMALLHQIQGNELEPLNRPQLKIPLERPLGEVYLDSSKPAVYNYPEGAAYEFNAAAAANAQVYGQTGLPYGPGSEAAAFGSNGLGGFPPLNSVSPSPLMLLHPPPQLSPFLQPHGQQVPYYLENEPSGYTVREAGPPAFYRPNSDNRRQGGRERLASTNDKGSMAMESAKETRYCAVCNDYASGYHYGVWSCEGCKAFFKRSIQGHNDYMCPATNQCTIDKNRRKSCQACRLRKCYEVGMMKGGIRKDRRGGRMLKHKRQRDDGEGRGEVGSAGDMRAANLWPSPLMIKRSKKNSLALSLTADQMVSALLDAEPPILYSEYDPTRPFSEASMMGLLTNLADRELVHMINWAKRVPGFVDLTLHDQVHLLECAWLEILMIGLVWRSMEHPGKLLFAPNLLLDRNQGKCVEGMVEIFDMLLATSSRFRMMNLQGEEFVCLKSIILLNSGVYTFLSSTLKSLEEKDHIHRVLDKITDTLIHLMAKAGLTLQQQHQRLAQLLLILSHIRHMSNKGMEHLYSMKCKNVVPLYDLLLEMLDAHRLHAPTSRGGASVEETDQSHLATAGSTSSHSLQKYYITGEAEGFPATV
Outline: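 Protein-fragment complementation between two human ERα ligand-binding domains (aa 310-547) in stably transfected HEK293T cells was monitored after 24 h treatment, using fluorescence intensity relative to vehicle controls.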

[2] = target: Bile acid receptor (Homo sapiens) (UniProt Q96RI1); experiment: NVS_NR_hFXR_Antagonist: NovaScreen (NVS) Nuclear Receptor Binding Assay for human Farnesoid X Receptor Antagonism (FXR) (AID 2283350)
Outline: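 Cell-free TR-FRET ligand-binding read-out on human FXR (NR1H4) in antagonist mode, measured 1 h after dosing. Primary screen in duplicate at 25 uM, actives retested in concentration series; signal loss scored versus DMSO.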

[3] = target: Estrogen receptor (Homo sapiens) (UniProt P03372); experiment: OT_ER_ERaERa_0480: Odyssey Thera (OT) 8-hour HEK293T Protein-Complementation Assay for Estrogen Receptor-alpha/-alpha Homodimer (AID 2283351);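 also: rise in fluorescence from reassembled reporter fragments on ERα LBD homodimer in nucleus or whole cell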
Outline: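 Binding reporter in which dimerisation of ERα LBD (aa 310-547) fusions reconstitutes a fluorescent reporter in HEK293T cells. Compounds incubated 8 h; mean fluorescence intensity increase versus DMSO scored.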

[4] = target: T1, Estrogen receptor (Homo sapiens) + Estrogen receptor beta (Homo sapiens) (UniProt P03372+Q92731); experiment: OT_ER_ERaERb_0480: Odyssey Thera (OT) 8-hour HEK293T Protein-Complementation Assay for Estrogen Receptor-alpha/-beta Heterodimer (AID 2283352)
T1 sequence (P03372 whole entry, looked up, the tested form may be a part): as above
T1 sequence (Q92731 whole entry, looked up, the tested form may be a part): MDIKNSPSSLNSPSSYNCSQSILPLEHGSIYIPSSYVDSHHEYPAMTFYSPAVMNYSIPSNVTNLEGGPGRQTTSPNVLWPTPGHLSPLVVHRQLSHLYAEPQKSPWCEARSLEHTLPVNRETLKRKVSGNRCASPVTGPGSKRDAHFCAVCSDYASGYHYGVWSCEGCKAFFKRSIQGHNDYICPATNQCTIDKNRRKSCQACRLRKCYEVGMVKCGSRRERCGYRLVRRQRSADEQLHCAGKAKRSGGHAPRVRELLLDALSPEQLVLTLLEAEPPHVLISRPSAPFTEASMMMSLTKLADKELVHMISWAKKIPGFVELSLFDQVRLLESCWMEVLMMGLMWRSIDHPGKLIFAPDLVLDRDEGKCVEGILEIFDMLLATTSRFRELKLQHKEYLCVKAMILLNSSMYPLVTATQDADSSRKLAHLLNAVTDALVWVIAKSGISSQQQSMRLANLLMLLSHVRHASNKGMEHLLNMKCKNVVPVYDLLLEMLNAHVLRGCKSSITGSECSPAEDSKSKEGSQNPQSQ
Outline: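 Fluorescence increase from reconstituted reporter fragments, quantified by laser scanning cytometer, reflects ER-alpha/ER-beta heterodimer formation in human HEK293T cells. Exposure 8 h; positive-direction fitting against DMSO vehicle.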

[5] = target: Androgen Receptor/SRC-1 Co-activator, AR (gene 367) (UniProt P10275); experiment: OT_AR_ARSRC1_0960: Odyssey Thera (OT) 16-hour HEK293T Protein-Complementation Assay for Androgen Receptor/SRC-1 Co-activator (AID 2283353);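 also: actives raise the signal above DMSO so potency reflects increased AR and SRC-1 complex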
Outline: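 Interaction of AR with SRC-1 was followed by YFP fragment complementation in HEK293T cells after 16 h of dosing. Gain of nuclear-over-cytoplasmic 488 nm fluorescence against DMSO controls defined activity.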

[6] = target: Androgen Receptor/SRC-1 Co-activator, AR (gene 367) (UniProt P10275); experiment: OT_AR_ARSRC1_0480: Odyssey Thera (OT) 8-hour HEK293T Protein-Complementation Assay for Androgen Receptor/SRC-1 Co-activator (AID 2283354);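 also: hits raise the complementation signal above DMSO so AC50 marks enhancers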
Outline: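 Measures AR/SRC-1 binding by Venus YFP fragment complementation in HEK293T stable lines at 8 h post-dose. Imaging quantifies the 488nm nucleus/cytoplasm ratio in ≥400 cells; DMSO defines baseline.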

[7] = target: T1, Estrogen receptor (Homo sapiens) + Estrogen receptor beta (Homo sapiens); experiment: OT_ER_ERaERb_1440: Odyssey Thera (OT) 24-hour HEK293T Protein-Complementation Assay for Estrogen Receptor-alpha/-beta Homodimer (AID 2283356);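 also: heteromer of ER alpha and ER beta binding domains; hits raise reporter fluorescence and both agonists and antagonists give an increase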
Outline: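 Fragment complementation between ER alpha (310-547) and ER beta (263-489) ligand-binding domains in HEK293T cells; signal read 24 h post-dosing by laser scanning cytometer. Gain of fluorescence relative to DMSO fitted.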

[8] = target: Estrogen receptor beta (Homo sapiens) (UniProt Q92731); experiment: OT_ER_ERbERb_0480: Odyssey Thera (OT) 8-hour HEK293T Protein-Complementation Assay for Estrogen Receptor-beta/-beta Homodimer (AID 2283357);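 also: active means signal gain over DMSO baseline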
Estrogen receptor beta (Homo sapiens), sequence (Q92731 whole entry, looked up, the tested form may be a part): as above
Outline: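 Cells (HEK293T, stable ER-beta LBD PCA pair) are treated 8 hours, fixed and Draq5-stained; signal is fluorescence intensity increase relative to vehicle, fitted in the gain direction.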

PGR (gene 5241) = PGR (gene 5241) (UniProt P06401); experiment: NVS_NR_hPR: NovaScreen (NVS) Nuclear Receptor Binding Assay for human Progestron Receptor (PR) (AID 2283360);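 also: active means loss of bound radioligand signal versus DMSO baseline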
PGR (gene 5241), sequence (P06401 whole entry, looked up): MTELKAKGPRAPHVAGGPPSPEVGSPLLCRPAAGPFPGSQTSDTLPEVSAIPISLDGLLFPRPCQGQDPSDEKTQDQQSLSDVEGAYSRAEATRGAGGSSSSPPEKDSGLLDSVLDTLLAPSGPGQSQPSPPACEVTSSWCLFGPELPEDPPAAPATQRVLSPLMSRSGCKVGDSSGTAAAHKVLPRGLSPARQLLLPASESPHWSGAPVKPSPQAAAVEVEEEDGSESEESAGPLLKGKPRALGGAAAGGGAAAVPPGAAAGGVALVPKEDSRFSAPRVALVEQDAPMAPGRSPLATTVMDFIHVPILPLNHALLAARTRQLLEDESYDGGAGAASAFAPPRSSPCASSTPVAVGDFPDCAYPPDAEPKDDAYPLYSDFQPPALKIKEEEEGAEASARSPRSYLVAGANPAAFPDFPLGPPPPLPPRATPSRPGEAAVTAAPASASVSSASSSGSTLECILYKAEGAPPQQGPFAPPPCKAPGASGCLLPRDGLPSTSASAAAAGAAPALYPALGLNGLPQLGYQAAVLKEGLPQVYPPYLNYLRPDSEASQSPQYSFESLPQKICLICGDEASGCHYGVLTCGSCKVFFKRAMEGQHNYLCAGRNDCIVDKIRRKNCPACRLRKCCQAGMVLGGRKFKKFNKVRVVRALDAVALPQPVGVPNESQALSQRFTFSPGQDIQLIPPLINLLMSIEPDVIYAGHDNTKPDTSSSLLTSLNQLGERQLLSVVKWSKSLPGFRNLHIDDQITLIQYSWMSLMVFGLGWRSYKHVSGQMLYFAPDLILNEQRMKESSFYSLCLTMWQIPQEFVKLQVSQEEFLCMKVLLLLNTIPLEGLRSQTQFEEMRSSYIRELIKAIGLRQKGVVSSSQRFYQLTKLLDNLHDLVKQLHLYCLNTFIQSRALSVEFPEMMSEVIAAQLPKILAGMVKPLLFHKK
Outline: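 T47D lysate; tritiated or iodinated radioligand; scintillation count at 18 h. DMSO = negative control/baseline. Primary: 25 uM, duplicate. Secondary: concentration series for actives.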

[9] = target: human Thyroid Receptor Alpha (TRa), THRA (gene 7067) (UniProt P10827); experiment: NVS_NR_hTRa_Antagonist: NovaScreen (NVS) Nuclear Receptor Binding Assay for human Thyroid Receptor Alpha Antagonism (TRa) (AID 2283362);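 also: activity is loss of signal relative to DMSO baseline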
human Thyroid Receptor Alpha (TRa), THRA (gene 7067), sequence (P10827 whole entry, looked up): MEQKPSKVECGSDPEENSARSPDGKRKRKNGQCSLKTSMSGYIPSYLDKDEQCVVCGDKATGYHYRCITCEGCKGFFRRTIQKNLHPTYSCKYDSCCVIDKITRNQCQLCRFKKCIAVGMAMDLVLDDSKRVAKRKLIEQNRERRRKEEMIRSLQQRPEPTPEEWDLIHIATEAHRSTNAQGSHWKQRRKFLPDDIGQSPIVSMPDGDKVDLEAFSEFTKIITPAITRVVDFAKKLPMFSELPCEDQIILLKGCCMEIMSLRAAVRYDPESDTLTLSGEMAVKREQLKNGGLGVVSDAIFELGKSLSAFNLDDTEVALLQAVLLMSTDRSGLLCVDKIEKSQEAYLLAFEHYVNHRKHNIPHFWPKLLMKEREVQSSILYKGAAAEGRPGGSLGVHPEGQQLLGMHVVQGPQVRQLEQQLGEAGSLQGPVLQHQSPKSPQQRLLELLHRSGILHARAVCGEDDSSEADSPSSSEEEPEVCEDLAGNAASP
Outline: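 Actives from a duplicate 25 uM single-point screen were retested in concentration series. The cell-free antagonist-format binding assay was read by AlphaLISA chemiluminescence at 1 h, scored as signal loss relative to DMSO.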

[10] = target: Glucocorticoid receptor (Homo sapiens) (UniProt P04150); experiment: NVS_NR_hGR: NovaScreen (NVS) Nuclear Receptor Binding Assay for human Glucocorticoid Receptor (GR) (AID 2283363);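 as to AC50: activity is loss of specific radioligand binding signal relative to DMSO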
Glucocorticoid receptor (Homo sapiens), sequence (P04150 whole entry, looked up): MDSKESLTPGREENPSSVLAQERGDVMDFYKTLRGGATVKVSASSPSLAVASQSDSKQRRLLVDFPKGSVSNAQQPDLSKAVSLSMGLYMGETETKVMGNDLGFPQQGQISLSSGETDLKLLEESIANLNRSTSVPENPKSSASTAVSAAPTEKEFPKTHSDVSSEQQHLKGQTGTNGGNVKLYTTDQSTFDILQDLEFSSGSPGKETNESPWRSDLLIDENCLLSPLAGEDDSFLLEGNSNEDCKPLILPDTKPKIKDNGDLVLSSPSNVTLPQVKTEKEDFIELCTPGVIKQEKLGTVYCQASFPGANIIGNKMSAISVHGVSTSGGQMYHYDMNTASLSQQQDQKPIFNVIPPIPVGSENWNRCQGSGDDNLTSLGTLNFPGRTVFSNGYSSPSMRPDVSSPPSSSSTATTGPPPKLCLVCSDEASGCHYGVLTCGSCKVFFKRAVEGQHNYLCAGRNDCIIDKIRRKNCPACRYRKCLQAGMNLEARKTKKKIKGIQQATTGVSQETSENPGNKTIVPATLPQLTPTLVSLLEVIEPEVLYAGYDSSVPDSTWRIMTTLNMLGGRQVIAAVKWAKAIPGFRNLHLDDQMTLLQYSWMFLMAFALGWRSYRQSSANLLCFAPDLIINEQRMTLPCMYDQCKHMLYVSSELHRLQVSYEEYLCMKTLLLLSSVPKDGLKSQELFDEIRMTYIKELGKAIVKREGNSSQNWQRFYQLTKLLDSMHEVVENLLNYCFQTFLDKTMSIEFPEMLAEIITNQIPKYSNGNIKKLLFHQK
Outline: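 Competitive displacement of a labelled ligand was measured on cell-free receptor preparations after 16 h exposure. Initial testing used 25 uM in duplicate with plate controls; confirmed actives went into concentration series.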

[11] = target: rat Androgen Receptor (AR), Ar (gene 24208) (UniProt P15207); experiment: NVS_NR_rAR: NovaScreen (NVS) Nuclear Receptor Binding Assay for rat Androgen Receptor (AR) (AID 2283366)
Outline: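 Cell-free radioligand binding on extracts of prostate from testosterone-pretreated rats, read by filter-based scintillation counting 18 h after dosing. Loss of bound signal fitted positively versus DMSO; primary screen in duplicate at 25 uM, actives followed up in concentration series.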

[12] = target: Estrogen receptor (Homo sapiens) (UniProt P03372); experiment: NVS_NR_hER: NovaScreen (NVS) Nuclear Receptor Binding Assay for human Estrogen Receptor (ER) (AID 2283348)
Outline: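 Scintillation signal from bound radioligand was measured 18 hours after chemical addition to cell-free MCF7 protein extracts, with DMSO as baseline. Activity was scored as signal loss; compounds ran first at 25 uM in duplicate.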

[13] = target: guinea pig Sigma Receptor, Non-selective Binding, SIGMAR1 (gene 100135589) (UniProt Q60492); experiment: NVS_OR_gSIGMA_NonSelective: NovaScreen (NVS) Nuclear Receptor Binding Assay for guinea pig Sigma Receptor, Non-selective Binding (AID 2283367)
guinea pig Sigma Receptor, Non-selective Binding, SIGMAR1 (gene 100135589), sequence (Q60492 whole entry, looked up): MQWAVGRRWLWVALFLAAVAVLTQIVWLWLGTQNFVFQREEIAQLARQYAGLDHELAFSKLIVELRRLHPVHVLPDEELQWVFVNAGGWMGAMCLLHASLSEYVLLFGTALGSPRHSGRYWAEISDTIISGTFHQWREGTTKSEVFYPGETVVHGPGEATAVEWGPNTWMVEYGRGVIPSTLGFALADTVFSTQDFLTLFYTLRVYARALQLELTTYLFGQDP
Outline: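 gp brain membr., radioligand displacement, 1 h, filtration + scint. counting; DMSO = baseline; 25 uM x2 primary, conc.-response confirm.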

[14] = target: Nuclear receptor subfamily 1 group I member 2 (Homo sapiens) (UniProt O75469); experiment: NVS_NR_hPXR: NovaScreen (NVS) Nuclear Receptor Binding Assay for human Pregnane X Receptor (PXR) (AID 2283365);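 also: a drop in FRET signal versus DMSO baseline means the compound binds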
Outline: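 Human PXR binding measured by TR-FRET in a cell-free format, 2 h exposure. Single-concentration duplicates at 25 uM preceded concentration-response retests of actives; endpoint fitted positively relative to DMSO, loss of signal indicating binding.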

[15] = target: Retinoic acid receptor alpha (Homo sapiens) (UniProt P10276); experiment: NVS_NR_hRAR_Antagonist: NovaScreen (NVS) Nuclear Receptor Binding Assay for human Retinoic Acid Alpha Receptor Antagonism (RAR) (AID 2283358)
Outline: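 TR-FRET, cell-free, antagonist format; 2 h incubation after dosing; DMSO = baseline; signal loss fitted; 25 uM duplicate primary, then conc. series.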

[16] = target: rat Mineralocorticoid Receptor (MR), Nr3c2 (gene 25672) (UniProt P22199); experiment: NVS_NR_rMR: NovaScreen (NVS) Nuclear Receptor Binding Assay for rat Mineralocorticoid Receptor (MR) (AID 2283355)
rat Mineralocorticoid Receptor (MR), Nr3c2 (gene 25672), sequence (P22199 whole entry, looked up): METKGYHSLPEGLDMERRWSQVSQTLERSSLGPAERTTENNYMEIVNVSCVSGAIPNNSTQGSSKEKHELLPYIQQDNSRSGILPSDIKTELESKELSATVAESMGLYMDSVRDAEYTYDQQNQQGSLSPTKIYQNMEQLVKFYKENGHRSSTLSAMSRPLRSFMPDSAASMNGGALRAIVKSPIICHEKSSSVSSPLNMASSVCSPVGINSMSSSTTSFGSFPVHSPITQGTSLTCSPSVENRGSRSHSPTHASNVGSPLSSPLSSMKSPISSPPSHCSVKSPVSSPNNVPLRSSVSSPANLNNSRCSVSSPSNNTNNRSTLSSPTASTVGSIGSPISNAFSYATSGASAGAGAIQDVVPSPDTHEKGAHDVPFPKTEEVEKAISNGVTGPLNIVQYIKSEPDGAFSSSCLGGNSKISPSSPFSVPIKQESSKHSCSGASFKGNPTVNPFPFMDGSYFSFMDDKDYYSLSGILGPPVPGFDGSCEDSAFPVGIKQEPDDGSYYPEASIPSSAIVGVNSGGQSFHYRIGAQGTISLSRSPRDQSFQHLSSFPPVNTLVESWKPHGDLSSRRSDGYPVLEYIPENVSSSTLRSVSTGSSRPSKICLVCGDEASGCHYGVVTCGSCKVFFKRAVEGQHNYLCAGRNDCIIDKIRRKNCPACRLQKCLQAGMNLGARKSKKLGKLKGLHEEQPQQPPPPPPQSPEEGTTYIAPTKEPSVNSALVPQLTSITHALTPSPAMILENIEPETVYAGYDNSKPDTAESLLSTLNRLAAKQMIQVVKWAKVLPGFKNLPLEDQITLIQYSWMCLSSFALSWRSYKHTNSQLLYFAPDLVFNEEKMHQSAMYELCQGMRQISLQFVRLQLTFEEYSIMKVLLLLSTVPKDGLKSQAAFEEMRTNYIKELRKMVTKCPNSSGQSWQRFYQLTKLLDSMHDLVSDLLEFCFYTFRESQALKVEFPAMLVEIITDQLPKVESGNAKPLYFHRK
Outline: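 Adrenalectomized rat brain supernatant was dosed with test chemical, then radioligand binding was measured by scintillation counting at 24 h. Initial testing ran in duplicate at 25 uM, followed by concentration series for actives.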

[17] = target: Retinoic acid receptor alpha (Homo sapiens) (UniProt P10276); experiment: NVS_NR_hRARa_Agonist: NovaScreen (NVS) Nuclear Receptor Binding Assay for human Retinoic Acid Alpha Receptor Agonism (RAR) (AID 2283361)
Outline: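 Readout is time-resolved fluorescence resonance energy transfer after a 2 h exposure of cell-free extracted receptor protein. Initial testing used 25 uM in duplicate, with concentration-response follow-up for active chemicals.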

[18] = target: human Adenosine Transporter (Adot), SLC29A1 (gene 2030) (UniProt Q99808); experiment: NVS_TR_hAdoT: NovaScreen (NVS) Transporter Assay for human Adenosine Transporter (Adot) (AID 2283368)
Outline: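 U937-derived membranes, cell-free radioligand binding, filter scintillation 1 h after dosing. 25 uM duplicate screen; hits (e.g. 30% inhibition) run in concentration-response up to 50 uM; loss of signal versus DMSO.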

Measured: AC50

CCCCC(O)(Cn1cncn1)c1ccc(Cl)cc1Cl (stereo not given)
active: [5] 72.5 µM | [6] 75.8 µM | [10] 1.29 µM
inactive: [1] | [2] | [3] | [4] | [7] | [8] | PGR (gene 5241) | [9] | [11]

CCSC(=O)N1CCCCCC1
inactive: [12] | [1] | [3] | [4] | [7] | [8]

CC1(C)CON(Cc2ccccc2Cl)C1=O
active: [13] 15.2 µM
inactive: [1] | [3] | [4] | [7] | [8]

CCCN(CC)CC1COC2(CCC(C(C)(C)C)CC2)O1 (stereo not given)
active: [7] 32.2 µM | [13] 0.0101 µM
inactive: [1] | [3] | [8] | [10] | [14]

CC(C)Oc1cccc(NC(=O)c2ccccc2C(F)(F)F)c1
inactive: [1] | [4] | [7] | [15] | PGR (gene 5241) | [10]

CCCC(=NOCC)C1=C(O)CC(CC(C)SCC)CC1=O (stereo not given)
inactive: [1] | [4] | [16] | [7] | [8] | [15]

COc1cc(OC)nc(NC(=O)NS(=O)(=O)c2ncccc2OCC(F)(F)F)n1
inactive: [1] | [3] | [4] | [7] | [8]

CC(C)N1C(=O)c2ccccc2NS1(=O)=O
inactive: [1] | [3] | [16]
active: [17] 6.37 µM

COCC(=O)N(c1c(C)cccc1C)C(C)C(=O)OC (stereo not given)
inactive: [1] | [4] | [7] | [8]

CS(=O)(=O)c1ccc(C(=O)C2C(=O)CCCC2=O)c([N+](=O)[O-])c1
inactive: [1] | [3] | [4] | [7] | [8]

N#Cc1c[nH]cc1-c1cccc2c1OC(F)(F)O2
active: [1] 31 µM | [10] 1.57 µM
inactive: [3]

N#Cc1c(Cl)cccc1Cl
inactive: [1] | [3] | [4] | [7] | [8] | PGR (gene 5241) | [9] | [10] | [14]

Clc1nc(Cl)nc(Nc2ccccc2Cl)n1
active: [9] 25 µM
inactive: [1] | [3] | [4] | [7] | [8]

O=c1n(Cl)c(=O)n(Cl)c(=O)n1Cl
inactive: [1] | [3] | [7] | [8] | [15]

COC(=O)NS(=O)(=O)c1ccc(N)cc1
inactive: [1] | [4] | [16] | [7] | [8]

COP(=O)(OC)O/C(C)=C/C(=O)N(C)C
inactive: [1] | [3] | [4] | [7] | [8]

CSC(=O)c1c(C(F)F)nc(C(F)(F)F)c(C(=O)SC)c1CC(C)C
active: [1] 47.1 µM | [4] 31.9 µM | [7] 31 µM | [8] 18.1 µM
inactive: [3] | [13]

Nc1c(Cl)c(Cl)nc(C(=O)O)c1Cl
inactive: [1] | [3] | [4] | [7] | [8] | [18]

C=CCOC(=O)C(C)(C)OC(=O)c1cc(-n2c(=O)cc(C(F)(F)F)n(C)c2=O)ccc1Cl
inactive: [1] | [4] | [7] | [8]
